Results filed as inconclusive are left out. Entries that show only a call come without a potency. Activity calls are given as the source filed them. Unless noted, the call rests on the fitted dose curve; in most records, active means well fitted curve in the direction sought with a large enough effect in the repeat runs; inconclusive means weak or mixed curves; inactive means no such curve, though single readings can be large; an effect the other way counts as inactive or inconclusive.
Legend:
[1] = qHTS assay to identify small molecule agonists of the NFkB signaling pathway - cell viability counter screen (AID 1159515; calls by dose curve; further: series mostly up to about 61 µM; nearly all actives have a fitted effect of over 55% in size)
Procedure, shortened: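 Using the same wells as the NFkB reporter read, ME-180 NFkB-bla cells given compounds for 5 hr were assessed for viability via CellTiter-Glo, with luminescence taken after a 30 min room-temperature incubation.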

[2] = qHTS assay to identify small molecule agonists of the endoplasmic reticulum stress response signaling pathway (AID 1159516; active means well fitted activation curve with a large enough effect in the signal ratio in the repeat runs, not every such curve was filed as active; the % refers to the signal ratio)
Procedure, shortened: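 An ESRE-bla HeLa cell assay: compounds were pin-transferred from DMSO onto overnight-plated cells and left 5 hr at 37 C. Substrate was then loaded for 2 hr at room temperature before reading fluorescence at 460 nm and 530 nm.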

[3] = qHTS assay to identify small molecule agonists of the endoplasmic reticulum stress response signaling pathway - cell viability counter screen (AID 1159517; calls by dose curve;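 further: HeLa cells carrying an ER stress response element beta-lactamase reporter; series mostly up to about 61 µM; nearly all actives have a fitted effect of over 50% in size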)
Procedure, shortened: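 Cells, HeLa ESRE-bla; density, 1,500/well; dosing, 5 hr at 37 C, 5% CO2; readout, CellTiter-Glo luminescence after 30 min RT.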

[4] = qHTS assay to identify small molecule antagonists of the retinoid-related orphan receptor gamma (ROR-gamma) signaling pathway - cell viability counter screen (AID 1159520); further: nearly all actives have a fitted effect of over 50% in size
Procedure, shortened: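 Cytotoxicity was read from cellular ATP (CellTiter-Glo luminescence) after 16 hr at 37 C with 1 uM doxycycline induction. The inducer was added 2 hr after compound transfer to Tet-on ROR gamma CHO cells.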

[5] = qHTS assay to identify small molecule agonists of the AP-1 signaling pathway - cell viability counter screen (AID 1159525; calls by dose curve; further: nearly all actives have a fitted effect of over 55% in size)
Procedure, shortened: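 Luminescent ATP readout (Cell Titer Glo, 30 min RT), normalised to DMSO and tetra n-octyl ammonium bromide controls. Cells were ME-180 AP-1-bla in 0.5% dialyzed FBS Opti-MEM, with a 5 h, 37 °C compound exposure.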

[6] = qHTS assay to identify small molecule agonists of the AP-1 signaling pathway (AID 1159526; calls by dose curve)
[7] = qHTS assay to identify small molecule agonists of the RXR signaling pathway - cell viability counter screen (AID 1159529); further: series mostly up to about 77 µM; nearly all actives have a fitted effect of over 50% in size
Procedure, shortened: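 RXR-alpha-UAS-bla HEK 293T cells in medium with 2% charcoal-stripped FBS were pre-incubated 5 hr, then compound-treated 16 hr at 37 C. Viability was read by CellTiter-Glo luminescence in the same wells as the beta-lactamase assay, with tetraoctyl ammonium bromide as positive control.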

[8] = qHTS assay to identify small molecule antagonists of the retinoic acid receptor (RAR) signaling pathway (AID 1159552; further: nearly all actives have a fitted effect of over 50% in size)
Procedure, shortened: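 Retinol signaling pathway inhibitors screened in C3RL4 RARE-luciferase reporter cells seeded overnight at 37 C, then compounds added with 1 uM (final) retinol as pathway substrate. After 6 hr at 37 C, luciferase luminescence read after 30 min at room temperature.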

[9] = qHTS assay to identify small molecule agonists of the retinoic acid receptor (RAR) signaling pathway (AID 1159553); further: potency means the concentration at half of the fitted maximal effect
Procedure, shortened: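 Reporter readout comes from luciferase under RARE control in C3RL4 cells; compound exposure lasts 6 hr at 37 C in 5% CO2, and luminescence is recorded following a 30 min room-temperature incubation with reagent.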

[10] = target: Luciferin 4-monooxygenase (Photinus pyralis) (UniProt P08659); experiment: qHTS assay to identify small molecule inhibitors of firefly luciferase (AID 1224835); further: nearly all actives have a fitted effect of over 25% in size; further: potency means the concentration at half of the fitted maximal effect
Luciferin 4-monooxygenase (Photinus pyralis), sequence (P08659 whole entry, looked up): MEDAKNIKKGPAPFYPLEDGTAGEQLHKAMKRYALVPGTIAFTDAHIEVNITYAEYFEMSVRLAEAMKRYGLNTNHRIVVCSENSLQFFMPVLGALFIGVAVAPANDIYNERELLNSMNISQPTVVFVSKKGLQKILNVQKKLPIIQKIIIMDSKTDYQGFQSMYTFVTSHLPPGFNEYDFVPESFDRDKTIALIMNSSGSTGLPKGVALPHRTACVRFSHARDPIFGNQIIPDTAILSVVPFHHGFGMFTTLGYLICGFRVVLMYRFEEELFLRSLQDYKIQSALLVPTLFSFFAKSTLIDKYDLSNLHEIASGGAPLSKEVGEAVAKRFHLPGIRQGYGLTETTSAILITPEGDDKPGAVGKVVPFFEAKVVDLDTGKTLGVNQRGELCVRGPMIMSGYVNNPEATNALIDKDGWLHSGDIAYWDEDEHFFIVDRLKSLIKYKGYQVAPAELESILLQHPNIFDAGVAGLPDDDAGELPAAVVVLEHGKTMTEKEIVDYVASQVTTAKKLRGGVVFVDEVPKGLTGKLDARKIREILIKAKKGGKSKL
Procedure, shortened: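 Inhibition of purified Photinus luciferase is measured by luminescence. Substrate levels (D-luciferin, ATP) sit at their KM values. Each compound is tested in a concentration series.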

[11] = qHTS assay to identify small molecule agonists of the constitutive androstane receptor (CAR) signaling pathway - cell viability counter screen (AID 1224836); further: series mostly up to about 92 µM; nearly all actives have a fitted effect of over 45% in size
Procedure, shortened: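 HepG2 cells stably carrying hCAR and a CYP2B6-2.2kb reporter; 15-concentration compounds plus PK11195 (final 0.75 uM), 23 hr at 37 C/5% CO2. Viability read by CellTiter-Fluor fluorescence.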

[12] = qHTS assay to identify small molecule antagonists of the retinoid acid receptor (RAR) signaling pathway - cell viability counter screen (AID 1159551); further: nearly all actives have a fitted effect of over 35% in size
Procedure, shortened: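 Retinol-stimulated (1 uM final) C3RL4 cells, compound 6 h, 37 C; readout CellTiter-Glo luminescence (ATP) after 30 min RT incubation.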

[13] = qHTS assay to identify small molecule antagonists of the estrogen related receptor (ERR) signaling pathway from Tox21 library - cell viability counter screen (AID 1224834); further: nearly all actives have a fitted effect of over 30% in size
Procedure, shortened: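 After 17.5 h of compound exposure at 37 C, ERR cells are incubated with CellTiter-Fluor for 30 min and fluorescence intensity serves as the viability measure.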

[14] = target: Retinoic acid receptor RXR-alpha (Homo sapiens) (UniProt P19793); experiment: qHTS assay to identify small molecule agonists of the RXR signaling pathway (AID 1159527; calls by dose curve; further: nearly all actives have a fitted effect of over 35% in size)
Retinoic acid receptor RXR-alpha (Homo sapiens), sequence (P19793 whole entry, looked up): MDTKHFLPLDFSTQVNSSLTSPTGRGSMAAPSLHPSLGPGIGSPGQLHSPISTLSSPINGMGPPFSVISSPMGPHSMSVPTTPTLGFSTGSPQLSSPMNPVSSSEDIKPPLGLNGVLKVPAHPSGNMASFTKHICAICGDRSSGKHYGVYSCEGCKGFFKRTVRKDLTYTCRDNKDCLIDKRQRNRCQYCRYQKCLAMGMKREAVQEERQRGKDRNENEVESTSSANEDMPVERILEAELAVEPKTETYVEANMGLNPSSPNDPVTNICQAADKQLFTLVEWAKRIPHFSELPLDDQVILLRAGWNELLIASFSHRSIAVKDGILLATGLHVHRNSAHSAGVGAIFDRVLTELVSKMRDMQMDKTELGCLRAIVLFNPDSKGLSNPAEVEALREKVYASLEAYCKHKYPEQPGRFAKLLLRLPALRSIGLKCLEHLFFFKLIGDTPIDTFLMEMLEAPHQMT
Procedure, shortened: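 GeneBLAzer RXR-alpha-UAS-bla HEK 293T cells in 2% charcoal-stripped FBS medium were exposed to compounds for 16 hr at 37 C in agonist mode. Beta-lactamase reporter read as 460/530 nm FRET ratio after 2 hr substrate loading.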

[15] = qHTS assay to identify small molecule antagonists of the estrogen related receptor (ERR) signaling pathway - cell viability counter screen (AID 1224818); further: series mostly up to about 46 µM
Procedure, shortened: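 After a 6 h pre-incubation, ERR cells were dosed by pin tool with compounds, positive/negative controls or DMSO alone. Following 17.5 h at 37 C and 30 min with CellTiter-Fluor, fluorescence was recorded.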

[16] = qHTS assay to identify small molecule agonists of the estrogen related receptor (ERR) signaling pathway (AID 1224820)
Procedure, shortened: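 ERR reporter cells (NTP line) plated 2,000/well, incubated 6 h at 37 C/5% CO2, then pinned with compounds in DMSO and held 18 h at 37 C. One-Glo added; luminescence read after 30 min at room temperature.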

Structure (SMILES) | Potency [1] | Potency [2] | outcome [3] | Potency [4] | Potency [5] | Potency [6] | Potency [7] | Potency [8] | Potency [9] | Potency [10] | Potency [11] | Potency [12] | Potency [13] | Potency [14] | outcome [15] | outcome [16]
COCCOCCOCCOCCOC | inactive | inactive | inactive | inactive | inactive | inactive | inactive | inactive | inactive | inactive | inactive |  |  |  |  | 
Cc1nc2ccccc2n1Cc1ccc(Cl)cc1 | inactive | inactive | inactive | inactive | inactive | inactive | inactive | inactive |  | inactive | inactive | inactive | inactive |  |  | 
COCCO | inactive | inactive | inactive | inactive | inactive | inactive |  | inactive | inactive | inactive | inactive | inactive | inactive | inactive |  | 
CCCCCC/C=C/C=O | inactive | inactive | inactive | inactive | inactive |  | inactive | inactive | inactive | inactive | inactive | inactive | inactive | inactive |  | 
COc1ccc([C@@H]2Sc3ccccc3N(CCN(C)C)C(=O)[C@@H]2OC(C)=O)cc1 | inactive | inactive | inactive | inactive | inactive | inactive |  | inactive | inactive | inactive |  | inactive |  |  | inactive | inactive
COC(=O)C(C)=O | inactive | inactive | inactive | inactive | inactive | inactive |  |  |  | inactive |  | inactive | inactive | inactive |  | 
CCN(CC)C(C)CN1c2ccccc2Sc2ccccc21 (stereo unspecified) | inactive | inactive | inactive | inactive |  |  | inactive | inactive | inactive | inactive |  |  |  | inactive | inactive | 
Cc1ccc2c(ccc3ccccc32)c1 | inactive | inactive | inactive | inactive | inactive | inactive |  | inactive |  | 31.8 µM (active) | inactive |  |  | inactive |  | 
Oc1ccc(Sc2ccc(O)cc2)cc1 | inactive | inactive | inactive | inactive | inactive | inactive |  | inactive |  |  | inactive | inactive |  | inactive |  | 
O=CNc1ccccc1 | inactive | inactive | inactive | inactive | inactive | inactive | inactive |  | inactive | inactive | inactive | inactive | inactive |  |  | 
CC1=CCC(C(C)C)C=C1 (stereo unspecified) | inactive | inactive | inactive | inactive | inactive | inactive |  |  |  | inactive | inactive | inactive |  | inactive |  | 
O=C(Nc1ccccc1)OCC(CN1CCCCC1)OC(=O)Nc1ccccc1 (stereo unspecified) | inactive | inactive | inactive | inactive | inactive | inactive | inactive | inactive | inactive | inactive | inactive |  | inactive |  |  | 
Cc1cccc(OCCOc2cccc(C)c2)c1 | inactive | inactive | inactive | inactive | inactive | inactive | inactive | inactive |  | inactive | inactive | inactive | inactive |  |  | 
c1ccc(OCc2ccc(CCCN3CCOCC3)cc2)cc1 | inactive | inactive | inactive | inactive | inactive | inactive | inactive | inactive | 13.3 µM (active) |  | inactive |  |  |  |  | 
CC(=O)N(CC(=O)N(C)C)c1ccccc1 | inactive | inactive | inactive | inactive |  |  |  |  |  | inactive |  | inactive | inactive | inactive |  | 
CC/C(=C\C(=N/O)C(N)=O)C(C)[N+](=O)[O-] (stereo unspecified) | inactive | inactive | inactive | inactive | inactive | inactive | inactive | inactive |  | inactive | inactive | inactive | inactive |  |  | 
Nc1ccc(C(=O)Nc2ccccc2N)cc1 | inactive | inactive | inactive | inactive | inactive | inactive |  |  |  |  | inactive | inactive |  |  |  | 
CCCCOc1cc(C(=O)OCCN(CC)CC)ccc1N | inactive | inactive | inactive | inactive | inactive |  | inactive |  | inactive | inactive |  | inactive | inactive | inactive |  | 
CC(C)CCCCCCOC(=O)c1ccc(C(=O)OCCCCCCC(C)C)c(C(=O)OCCCCCCC(C)C)c1 | inactive | inactive | inactive | inactive |  | inactive | inactive | inactive | inactive | inactive |  |  | inactive |  |  | 
O=C(O)COC(=O)Cc1ccccc1Nc1c(Cl)cccc1Cl | inactive | inactive | inactive | inactive | inactive | inactive |  |  | inactive | inactive | inactive |  | inactive |  |  | 
